CYP2C9 inh – blocks human cytochrome P450 2C9; CYP2C9 Supersomes, luciferin-H conversion, luminescence; inhibition, % at 5 µM; actives 20% (n = 96,000); AID 777;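 active = blocking of liver enzyme CYP2C9 beyond about 50% at 5 µM, limit read from the data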
PLK1 inh – blocks human PLK1 kinase activity; P53350; AID 619; inhibition, % at 10 µM; recombinant PLK1 kinase, TR-FRET peptide phosphorylation; actives 0.53% (n = 97,000);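 active = inhibition of 50% or more in the single-concentration screen; inactive = inhibition below 50%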;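 also: 0% = DMSO max control and 100% = H-89 dihydrochloride min control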
CYP2C9 activ – activators of human CYP2C9; activation factor at 5 µM; actives 1.4% (n = 96,000); recombinant CYP2C9, luciferin-H conversion, luminescence; active compounds read high; factor 1 = untreated enzyme, 0 = blocked;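 active = activation factor of 2 or more for CYP2C9 at a 5 µM dose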;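 also: 0 = sulfaphenazole-blocked wells and 1 = vehicle-only wells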
CYP2C19 inh – blocks human cytochrome P450 2C19; P33261; CYP2C19 Supersomes, luciferin-H EGE luminescence, 30 min; inhibition, % at 5 µM; actives 21% (n = 96,000); AID 778;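 active = CYP2C19 inhibition above a set limit at 5 µM in the primary screen, cut at about 50% in these data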;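 also: plate controls were negative control wells for no effect and 2.5 mM tranylcypromine positive control for full effect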
Target sequence (P33261 whole entry, looked up): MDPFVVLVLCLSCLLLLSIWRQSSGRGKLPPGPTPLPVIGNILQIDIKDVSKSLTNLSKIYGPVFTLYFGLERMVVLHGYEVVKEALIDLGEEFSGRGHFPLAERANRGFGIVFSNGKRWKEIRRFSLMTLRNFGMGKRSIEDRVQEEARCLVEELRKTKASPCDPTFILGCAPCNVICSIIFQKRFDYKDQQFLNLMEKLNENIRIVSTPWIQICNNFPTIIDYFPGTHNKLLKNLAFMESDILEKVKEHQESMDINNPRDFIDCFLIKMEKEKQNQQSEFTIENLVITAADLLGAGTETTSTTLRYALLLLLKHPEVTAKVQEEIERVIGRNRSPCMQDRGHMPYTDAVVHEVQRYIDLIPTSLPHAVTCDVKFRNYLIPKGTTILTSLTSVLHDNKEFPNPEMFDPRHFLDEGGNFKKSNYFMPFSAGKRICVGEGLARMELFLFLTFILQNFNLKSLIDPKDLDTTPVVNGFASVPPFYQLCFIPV
PLK1 PBD inh – blocks phosphopeptide binding to human Plk1 polo box domain | P53350 | Plk1 PBD phosphopeptide binding, fluorescence polarization | inhibition, %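 (tested at about 20 µM)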 | actives 0.13% (n = 97,000) | AID 693; in the data active = inhibition above about 34%, passing the limit was not always enough
CYP2C19 act – activators of human cytochrome P450 2C19; 96,000 tested, under 10 active; AID 1025; recombinant CYP2C19, luciferin-H EGE luminescence; active compounds read high; 0 = fully inhibited enzyme, 1 = untreated enzyme; activation factor at 5 µM;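 active = activation factor of at least 2 at 5 µM in the primary screen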;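 also: 0 = wells with 2.5 mM tranylcypromine and 1 = vehicle-only wells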
* = called active by the depositor. Shown are actives, neighbours in structure and some others; about 28% of the full set was active somewhere.

Results for COc1cc2c(cc1OC)C(c1cc(OC)c(OC)c(OC)c1)NCC2 (stereo not given) ?
PLK1 inh: -9.7; PLK1 PBD inh: 14.9

Results for COCCCn1c2nc3ccccc3nc2c2c(=O)n(Cc3ccccc3Cl)cnc21 ?
CYP2C9 inh: 1.3; CYP2C9 activ: 1; CYP2C19 inh: 23.2; CYP2C19 act: 0.8

What do the screens show for `COc1ccccc1CN1CCSCC1`?
CYP2C9 inh: 6.2; PLK1 inh: 0.9; CYP2C9 activ: 0.9; CYP2C19 inh: 18.2; PLK1 PBD inh: -1.5; CYP2C19 act: 0.8

What do the screens show for `O=C(Nc1ncc(Cc2ccccc2Cl)s1)C1CCCO1` (stereo not given)?
PLK1 inh: 3.0; PLK1 PBD inh: -10.2

How did CC(=O)NCCOc1cccc2ccccc12 do in these assays?
CYP2C9 inh: -83.5; PLK1 inh: -16.8; CYP2C9 activ: 1.8; CYP2C19 inh: 55.7*; PLK1 PBD inh: -0.9; CYP2C19 act: 0.4

What do the screens show for `CCN1CCN(c2oc(COc3ccc(-c4ccccc4)cc3)nc2C#N)CC1`?
CYP2C9 inh: 81.3*; PLK1 inh: -9.5; CYP2C9 activ: 0.2; CYP2C19 inh: 93.2*; PLK1 PBD inh: -21.9; CYP2C19 act: 0.1

Results for Cc1cccc2cc(C#N)c(SCC(=O)NCC3CCCO3)nc12 (stereo not given) ?
PLK1 inh: -9.9; PLK1 PBD inh: -13.3

Results for COn1c(SCC(N)=O)nc2ccccc2c1=O ?
CYP2C9 inh: 13.3; PLK1 inh: -6.0; CYP2C9 activ: 0.9; CYP2C19 inh: 16.3; PLK1 PBD inh: -2.3; CYP2C19 act: 0.8

What do the screens show for `Cc1cc(C(=O)CSc2nnnn2-c2ccc(O)cc2)c(C)n1Cc1ccc2c(c1)OCO2`?
CYP2C9 inh: 25.4; CYP2C9 activ: 0.7; CYP2C19 inh: 99.0*; CYP2C19 act: 0

How did CC(C)C(c1nnnn1Cc1ccccc1)N1CCN(Cc2ccc3c(c2)OCO3)CC1 (stereo not given) do in these assays?
CYP2C9 inh: 67.9*; PLK1 inh: -2.8; CYP2C9 activ: 0.3; CYP2C19 inh: 92.0*; PLK1 PBD inh: 6.3; CYP2C19 act: 0.1

Results for CSc1nc2ccc3nc(NC(=O)C4COc5ccccc5O4)sc3c2s1 (stereo not given) ?
CYP2C9 inh: 33.3; PLK1 inh: -7.6; CYP2C9 activ: 0.7; CYP2C19 inh: 6.6; PLK1 PBD inh: 3.9; CYP2C19 act: 0.9

How did Cc1cc(C)c2c(N)c(C(=O)N3CCN(c4ncccn4)CC3)sc2n1 do in these assays?
CYP2C9 inh: 41.6; PLK1 inh: -8.2; CYP2C9 activ: 0.6; CYP2C19 inh: 50.1*; PLK1 PBD inh: -3.7; CYP2C19 act: 0.5

What do the screens show for `CCOC(=O)CCC(=O)Nc1ccccc1C(N)=O`?
CYP2C9 inh: 2.8; PLK1 inh: -0.9; CYP2C9 activ: 1; CYP2C19 inh: -3.1; PLK1 PBD inh: -6.4; CYP2C19 act: 1

How did O=c1ccccn1Cc1c(F)cccc1Cl do in these assays?
CYP2C9 inh: 22.8; PLK1 inh: -5.3; CYP2C9 activ: 0.8; CYP2C19 inh: 50.5*; PLK1 PBD inh: -12.6; CYP2C19 act: 0.5

What do the screens show for `O=C(Nc1nnc(-c2ccccc2Cl)o1)c1cccnc1`?
CYP2C9 inh: 82.1*; PLK1 inh: -9.5; CYP2C9 activ: 0.2; CYP2C19 inh: -0.1; PLK1 PBD inh: -17.2; CYP2C19 act: 1

How did O=c1[nH]c2cc3c(cc2cc1C(c1nnnn1CC1CCCO1)N1CCCCCC1)OCCO3 (stereo not given) do in these assays?
CYP2C9 inh: 78.7*; PLK1 inh: -7.2; CYP2C9 activ: 0.2; CYP2C19 inh: 6.9; PLK1 PBD inh: -39.4; CYP2C19 act: 0.9

How did COc1cccc(C2CC(=O)N3CN(c4cccc(Cl)c4C)CSC3=C2C#N)c1OC (stereo not given) do in these assays?
CYP2C9 inh: 97.4*; PLK1 inh: -14.5; CYP2C9 activ: 0; CYP2C19 inh: 8.1; PLK1 PBD inh: -3.4; CYP2C19 act: 0.9

How did CCOc1nnnc2c1sc1nc(N3CCOCC3)c3c(c12)CC(C)(C)OC3 do in these assays?
PLK1 inh: -28.6; PLK1 PBD inh: -13.0
